From PubChem BioAssay (NCI)
Compounds without any hit were thinned out: in the full panel of roughly 79,000, 15% have a hit. Rule as the data show it: active = growth inhibition above about 70%; inactive = the rest.

Assays:
[1] = NCI Yeast Anticancer Drug Screen. Data for the rad50 strain (AID 155);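 also: 0% = growth of vehicle-only cultures of the same strain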; settings: S. cerevisiae rad50 strain growth inhibition; at 50.0 µM; active compounds read high
How it was run: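 Vehicle-treated cultures provide the reference for the growth inhibition reported for compound-exposed, repair-deficient yeast.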

[2] = NCI Yeast Anticancer Drug Screen. Data for the mec2-1 strain (AID 157); settings: S. cerevisiae mec2-1 strain, at 50.0 µM, active compounds read high
How it was run: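 Using mec2-1 yeast: add compound, measure growth, express inhibition versus vehicle-treated cultures.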

[3] = NCI Yeast Anticancer Drug Screen. Data for the sgs1 mgt1 strain (AID 161);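 also: 0% = growth of cultures given vehicle only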; settings: S. cerevisiae sgs1 mgt1 strain, at 50.0 µM, active compounds read high
How it was run: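 This yeast growth screen uses a strain with defined DNA-repair lesions; compound-treated growth is compared with vehicle-treated growth.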

[4] = NCI Yeast Anticancer Drug Screen. Data for the cln2 rad14 strain (AID 165);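 also: 0% = growth equal to vehicle treated cultures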; settings: S. cerevisiae cln2 rad14 strain, at 50.0 µM, active compounds read high
How it was run: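 Yeast strain cln2 rad14, bearing defects in cell cycle control and DNA repair, serves as the test system; values reflect growth inhibition compared with vehicle.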

[5] = NCI Yeast Anticancer Drug Screen. Data for the bub3 strain (AID 167); settings: S. cerevisiae bub3 mutant strain, at 50.0 µM, active compounds read high
How it was run: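 Mutant yeast screening strain plus compound; vehicle-treated cultures serve as the 0% inhibition reference.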

[6] = NCI Yeast Anticancer Drug Screen. Data for the mlh1 rad18 strain (AID 175); settings: S. cerevisiae mlh1 rad18 strain growth inhibition; at 50.0 µM; active compounds read high
How it was run: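 Steps: expose repair-defective yeast to compound; measure growth; express inhibition against vehicle-treated controls.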

Measured: growth inhibition

Cc1cc(C)c(/C(O)=C/C(=S)N2CCOCC2)c(C)c1
inactive: [1] 33.5% | [2] 14.1% | [3] 43.1% | [4] -33% | [5] -15.3% | [6] 32.6%

O=C(CCCn1cnc([N+](=O)[O-])n1)NCCCn1ccnc1[N+](=O)[O-]
inactive: [1] -26.2% | [2] -19.7% | [3] -26.1% | [4] -3.45% | [5] -34.8% | [6] -7.8%

Cc1ccc(-n2c(C)nc3c(c(C)c(C)n3-c3ccccc3)c2=N)cc1
inactive: [1] 4.1% | [2] -0.75% | [3] 4.75% | [4] -19% | [5] 15.4% | [6] 6.65%

COc1ccc(CCN2C(=O)C(=O)N(C(C)C)C2=O)cc1OC
inactive: [1] 7.9% | [2] 1.6% | [3] 13% | [4] 16.4% | [5] 4.85% | [6] 14.7%

Cc1cc(C)nc(N)c1
inactive: [1] 3.75% | [2] -11.8% | [3] -0.4% | [4] -21.8% | [5] -3.25% | [6] 3.05%

Cc1ccccc1C(C#N)/C(=N/NC(=O)C(=O)NN)C(=O)Nc1cccc(C(F)(F)F)c1 (stereo not given)
inactive: [1] 34.1% | [2] 10.9% | [3] 14.2% | [4] 23.1% | [5] 0.25% | [6] 21.8%

Clc1ccc(N=C2CCCCC2)cc1
inactive: [1] 12.4% | [2] -12.5% | [3] -0.2% | [4] 8.45% | [5] -18.2% | [6] 1.9%

CCCCCCC(=O)c1ccco1
inactive: [1] 2.4% | [2] -18.6% | [3] -1.05% | [4] 14.9% | [5] -1.75% | [6] -11.8%

c1ccc(-c2cnc(-c3ccccc3)cn2)cc1
inactive: [1] 1.3% | [2] 10.6% | [3] -6.15% | [4] 41.6% | [5] 6.75% | [6] -15.4%

c1ccc(C(Sc2ncnc3nc[nH]c23)c2ccccc2)cc1
inactive: [1] 15% | [2] 13.2% | [3] -3.85% | [4] -22.5% | [5] 18.1% | [6] 0.1%

Nc1c(Cl)cnn2nnnc12
inactive: [1] -7.5% | [2] -17.4% | [3] -15.6% | [4] -11.9% | [5] 2.95% | [6] -4.25%

COc1ccc(NC(=S)Nc2ccccc2)cc1
inactive: [1] 4.8% | [2] -36.8% | [3] -22.6% | [4] -46.9% | [5] -21.8% | [6] -8.4%

COC(=O)C1CCC(C(=O)OC)CC1 (stereo not given)
inactive: [1] -4.3% | [2] -22.6% | [3] -2.3% | [4] -1.15% | [5] -9% | [6] -11.1%

O=C(CCN1CCC2CCC(C2)C1)c1ccc(Cl)cc1 (stereo not given)
inactive: [1] 17.3% | [2] 3.35% | [3] 46.5% | [4] -4% | [5] 21.3% | [6] -7.3%

CC1=NC2c3c(-c4ccc(Cl)cc4)cn(-c4ccc(C)cc4)c3N=CN2N1 (stereo not given)
inactive: [1] 7.75% | [2] -5.9% | [3] -16.6% | [4] 15.8% | [5] 0.5% | [6] -1.6%

Cc1cc(O)cc2oc(=O)ccc12
inactive: [1] -34.4% | [2] -23.4% | [3] -9.9% | [4] -11.7% | [5] -11.7% | [6] -15.2%

CC(=O)CC(=O)C(F)(F)F
inactive: [1] 14% | [2] -3.35% | [3] -20.5% | [4] 9.8% | [5] 7.3% | [6] 4.75%

Cc1cccc(-c2nnc(-c3cccc4ccccc34)o2)c1
inactive: [1] 8.8% | [2] -28.8% | [3] 43.8% | [4] 14.3% | [5] 26.5% | [6] 13.4%

CC1(C)CC(=O)C(C(c2ccccc2)C2C(=O)CC(C)(C)CC2=O)C(=O)C1
inactive: [1] 4% | [2] -8.9% | [3] 1.8% | [4] 2.6% | [5] 6.5% | [6] 7%

CC(C)CCCC(C)C1CCC2C3CC=C4CC(OC(=O)C56C=CC(=O)C5C5C=CC6CC5)CCC4(C)C3CCC12C (stereo not given)
inactive: [1] 11.4% | [2] 21.6% | [3] -1.2% | [4] 2.25% | [5] 1.65% | [6] 20.9%
